Where a chain is given by its changes, count along the chain named.

The target in the first experiment is T1, SALL4 ZFC4 WT (HT-SELEX) (Mus musculus, UniProt Q8BX22 870-940).
T1 sequence: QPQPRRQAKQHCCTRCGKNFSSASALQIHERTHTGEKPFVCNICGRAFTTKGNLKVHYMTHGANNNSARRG
Description: HT-SELEX; high values mean tight binding. The settings on record: protein: recombinant; vector His6-GST; dsDNA, one strand shown. The method, boiled down:
(§1)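 Up to 6 cycles of selection were run in triplicate. In each, purified recombinant mouse SALL4 zinc finger cluster 4 (residues 870–940, 1 µg) was incubated with library DNA (1.5 µg first cycle, 200 ng later) in 100 µl of 10 mM Tris–HCl pH 7.5, 50 mM NaCl, poly(dI-dC), DTT for 10 min at room temperature, then complexes were captured on Ni2+ beads, washed and PCR-amplified; final pools were MiSeq-sequenced and scanned for 6-mers. Binding signal is each canonical k-mer's read fraction as fold change versus the initial random library.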
With ATTCAG, the binding signal is 1.31 ± 0.0442 fold-change vs cycle 0.
As to AAGTAG, the binding signal was 1.32 ± 0.0481 fold-change vs cycle 0.
In the case of CTTCTA, the binding signal stood at 1.36 ± 0.0301 fold-change vs cycle 0.
For the sequence TCCTCA, the binding signal was found to be 0.899 ± 0.0263 fold-change vs cycle 0.
For AATATA, the binding signal came to 4.74 ± 0.532 fold-change vs cycle 0.
On the same count and under the same terms, under CTACGA stands 0.656 ± 0.0504 fold-change vs cycle 0; under GCTCTA, 0.572 ± 0.0244 fold-change vs cycle 0; under AGTTGA, 1.26 ± 0.0298 fold-change vs cycle 0.
Regarding ATGAAC, the binding signal turned out to be 1.5 ± 0.0592 fold-change vs cycle 0.
Still for that read-out and setting: under GACGAA stands 0.609 ± 0.00641 fold-change vs cycle 0; under TGACAA, 1.16 ± 0.0336 fold-change vs cycle 0.
In the case of AGGAGC, the binding signal came to 0.374 ± 0.0206 fold-change vs cycle 0.
With CATCGG, the binding signal was determined as 0.364 ± 0.0112 fold-change vs cycle 0.
For CGTACC, the binding signal is 0.409 ± 0.0203 fold-change vs cycle 0.
As to CTCCCA, the binding signal is 0.474 ± 0.0284 fold-change vs cycle 0.
Take CTTTTA: the binding signal worked out at 1.77 ± 0.0546 fold-change vs cycle 0.
For CCACTA, the binding signal stood at 0.774 ± 0.0352 fold-change vs cycle 0.
As for ATCTTC, the binding signal amounted to 1.42 ± 0.0263 fold-change vs cycle 0.
The same measure, in the same setting: for CCATCC the value was 0.48 ± 0.0325 fold-change vs cycle 0; for AAGTGC, 0.551 ± 0.0359 fold-change vs cycle 0; for AAATAG, 1.7 ± 0.0926 fold-change vs cycle 0.
As for ATGGAC, the binding signal was found to be 0.777 ± 0.0185 fold-change vs cycle 0.
Consider ACACAG, for which the binding signal came to 0.726 ± 0.03 fold-change vs cycle 0.
Take ACTACA: the binding signal amounted to 1.29 ± 0.0616 fold-change vs cycle 0.
With GGAAAC, the binding signal was found to be 0.775 ± 0.0365 fold-change vs cycle 0.
CACCGA: the binding signal worked out at 0.338 ± 0.00929 fold-change vs cycle 0.
The same measure, in the same setting: under AAGACC stands 0.72 ± 0.0283 fold-change vs cycle 0; under AAAGTT, 1.85 ± 0.124 fold-change vs cycle 0; under CAGACG, 0.352 ± 0.0274 fold-change vs cycle 0.
The same measure, in the same setting: under AACTAC stands 1.27 ± 0.0931 fold-change vs cycle 0; under GAACCC, 0.462 ± 0.0176 fold-change vs cycle 0.
Same read-out and setting: for ACTTCG the value was 0.679 ± 0.0273 fold-change vs cycle 0.
As for TGGAAA, the binding signal is 1.28 ± 0.069 fold-change vs cycle 0.
Turning to TCAGGA, the binding signal was found to be 0.887 ± 0.0551 fold-change vs cycle 0.
For CTCAGC, the binding signal came to 0.369 ± 0.0266 fold-change vs cycle 0.
Still for that read-out and setting: under AATGTC stands 1.08 ± 0.0855 fold-change vs cycle 0; under CTTTAA, 1.84 ± 0.0654 fold-change vs cycle 0; under CATGGG, 0.477 ± 0.0485 fold-change vs cycle 0.
On the same count and under the same terms, for AGACCT the value was 0.753 ± 0.0476 fold-change vs cycle 0.
In the case of AAATTG, the binding signal is 1.6 ± 0.125 fold-change vs cycle 0.

The target in a further experiment is T2, SALL4 ZFC4 R900W (HT-SELEX) (Mus musculus, UniProt Q8BX22 870-940, R900W).
T2 sequence: T1 sequence with R31W
Description: HT-SELEX; high values mean tight binding. The conditions noted are these: protein: recombinant; vector His6-GST; dsDNA, one strand shown. The method, boiled down: as §1
Take ATTCAG: the binding signal was 1.44 ± 0.0342 fold-change vs cycle 0.
As to AAGTAG, the binding signal came to 1.52 ± 0.0706 fold-change vs cycle 0.
In the case of CTTCTA, the binding signal came to 1.53 ± 0.0956 fold-change vs cycle 0.
TCCTCA: the binding signal was 1.04 ± 0.0214 fold-change vs cycle 0.
Same read-out and setting: for AATATA the value was 2.49 ± 0.212 fold-change vs cycle 0.
The same measure, in the same setting: for CTACGA the value was 0.762 ± 0.0209 fold-change vs cycle 0; for GCTCTA, 0.686 ± 0.0351 fold-change vs cycle 0; for AGTTGA, 1.43 ± 0.0288 fold-change vs cycle 0.
Still for that read-out and setting: under ATGAAC stands 1.55 ± 0.0999 fold-change vs cycle 0; under GACGAA, 0.72 ± 0.0219 fold-change vs cycle 0; under TGACAA, 1.29 ± 0.0235 fold-change vs cycle 0.
Take AGGAGC: the binding signal was 0.46 ± 0.0185 fold-change vs cycle 0.
In the case of CATCGG, the binding signal was found to be 0.442 ± 0.0135 fold-change vs cycle 0.
The same measure, in the same setting: for CGTACC the value was 0.467 ± 0.0146 fold-change vs cycle 0; for CTCCCA, 0.569 ± 0.0121 fold-change vs cycle 0; for CTTTTA, 1.86 ± 0.125 fold-change vs cycle 0.
Regarding CCACTA, the binding signal stood at 0.855 ± 0.0167 fold-change vs cycle 0.
Still for that read-out and setting: under ATCTTC stands 1.58 ± 0.0645 fold-change vs cycle 0.
On the same count and under the same terms, under CCATCC stands 0.541 ± 0.0313 fold-change vs cycle 0; under AAGTGC, 0.63 ± 0.00993 fold-change vs cycle 0; under AAATAG, 1.74 ± 0.095 fold-change vs cycle 0.
On to ATGGAC, for which the binding signal worked out at 0.861 ± 0.0318 fold-change vs cycle 0.
The same measure, in the same setting: for ACACAG the value was 0.835 ± 0.00993 fold-change vs cycle 0.
Consider ACTACA, for which the binding signal was 1.42 ± 0.0632 fold-change vs cycle 0.
Still for that read-out and setting: under GGAAAC stands 0.874 ± 0.0459 fold-change vs cycle 0; under CACCGA, 0.392 ± 0.0114 fold-change vs cycle 0; under AAGACC, 0.834 ± 0.0193 fold-change vs cycle 0.
Still for that read-out and setting: under AAAGTT stands 1.9 ± 0.107 fold-change vs cycle 0; under CAGACG, 0.442 ± 0.0268 fold-change vs cycle 0; under AACTAC, 1.37 ± 0.099 fold-change vs cycle 0.
Same read-out and setting: for GAACCC the value was 0.565 ± 0.0113 fold-change vs cycle 0.
ACTTCG: the binding signal was determined as 0.7885 ± 0.004 fold-change vs cycle 0.
Same read-out and setting: under TGGAAA stands 1.27 ± 0.0696 fold-change vs cycle 0; under TCAGGA, 1.02 ± 0.0319 fold-change vs cycle 0.
Take CTCAGC: the binding signal was 0.414 ± 0.0118 fold-change vs cycle 0.
For the sequence AATGTC, the binding signal amounted to 1.21 ± 0.0715 fold-change vs cycle 0.
For CTTTAA, the binding signal was found to be 1.95 ± 0.0889 fold-change vs cycle 0.
The same measure, in the same setting: under CATGGG stands 0.543 ± 0.0349 fold-change vs cycle 0; under AGACCT, 0.917 ± 0.0202 fold-change vs cycle 0; under AAATTG, 1.53 ± 0.0609 fold-change vs cycle 0.

A further experiment deals with T3, SALL4 ZFC4 G921D (HT-SELEX) (Mus musculus, UniProt Q8BX22 870-940, G921D).
T3 sequence: T1 sequence with G52D
Description: HT-SELEX; high values mean tight binding. The conditions noted are these: protein: recombinant; vector His6-GST; dsDNA, one strand shown. The method, boiled down:
as §1
Consider ATTCAG, for which the binding signal came to 1.36 ± 0.0925 fold-change vs cycle 0.
On the same count and under the same terms, for AAGTAG the value was 1.39 ± 0.0907 fold-change vs cycle 0; for CTTCTA, 1.4 ± 0.104 fold-change vs cycle 0; for TCCTCA, 1.06 ± 0.0234 fold-change vs cycle 0.
Still for that read-out and setting: under AATATA stands 2.16 ± 0.28 fold-change vs cycle 0.
For the sequence CTACGA, the binding signal came out at 0.827 ± 0.0362 fold-change vs cycle 0.
The same measure, in the same setting: for GCTCTA the value was 0.788 ± 0.0186 fold-change vs cycle 0.
AGTTGA: the binding signal is 1.37 ± 0.0654 fold-change vs cycle 0.
The same measure, in the same setting: for ATGAAC the value was 1.47 ± 0.0678 fold-change vs cycle 0; for GACGAA, 0.7905 ± 0.00753 fold-change vs cycle 0; for TGACAA, 1.26 ± 0.0515 fold-change vs cycle 0.
Take AGGAGC: the binding signal worked out at 0.595 ± 0.0548 fold-change vs cycle 0.
Take CATCGG: the binding signal turned out to be 0.568 ± 0.0586 fold-change vs cycle 0.
Turning to CGTACC, the binding signal stood at 0.564 ± 0.0582 fold-change vs cycle 0.
In the case of CTCCCA, the binding signal came out at 0.655 ± 0.0274 fold-change vs cycle 0.
As for CTTTTA, the binding signal amounted to 1.63 ± 0.122 fold-change vs cycle 0.
Still for that read-out and setting: under CCACTA stands 0.895 ± 0.0113 fold-change vs cycle 0.
Still for that read-out and setting: under ATCTTC stands 1.46 ± 0.104 fold-change vs cycle 0; under CCATCC, 0.633 ± 0.0281 fold-change vs cycle 0.
As for AAGTGC, the binding signal amounted to 0.76 ± 0.0221 fold-change vs cycle 0.
In the case of AAATAG, the binding signal worked out at 1.58 ± 0.0914 fold-change vs cycle 0.
With ATGGAC, the binding signal turned out to be 0.938 ± 0.0184 fold-change vs cycle 0.
As for ACACAG, the binding signal was 0.877 ± 0.04 fold-change vs cycle 0.
On to ACTACA, for which the binding signal is 1.34 ± 0.0704 fold-change vs cycle 0.
The same measure, in the same setting: for GGAAAC the value was 0.9097 ± 0.00842 fold-change vs cycle 0; for CACCGA, 0.523 ± 0.056 fold-change vs cycle 0; for AAGACC, 0.911 ± 0.0351 fold-change vs cycle 0.
On the same count and under the same terms, under AAAGTT stands 1.7 ± 0.189 fold-change vs cycle 0; under CAGACG, 0.571 ± 0.085 fold-change vs cycle 0; under AACTAC, 1.32 ± 0.108 fold-change vs cycle 0.
On the same count and under the same terms, for GAACCC the value was 0.668 ± 0.0409 fold-change vs cycle 0.
In the case of ACTTCG, the binding signal was 0.854 ± 0.0495 fold-change vs cycle 0.
Same read-out and setting: for TGGAAA the value was 1.23 ± 0.0625 fold-change vs cycle 0; for TCAGGA, 1.03 ± 0.0207 fold-change vs cycle 0; for CTCAGC, 0.525 ± 0.071 fold-change vs cycle 0.
The same measure, in the same setting: under AATGTC stands 1.22 ± 0.0672 fold-change vs cycle 0.
Still for that read-out and setting: under CTTTAA stands 1.69 ± 0.149 fold-change vs cycle 0.
CATGGG: the binding signal turned out to be 0.645 ± 0.0616 fold-change vs cycle 0.
On the same count and under the same terms, under AGACCT stands 0.963 ± 0.0152 fold-change vs cycle 0; under AAATTG, 1.48 ± 0.0586 fold-change vs cycle 0.

Values taken from PMC9838217, “Structure of SALL4 zinc finger domain reveals link between AT-rich DNA binding and Okihiro syndrome”.
